The results in this text go back to PubChem BioAssay (EPA / NIEHS).

SMILES strings stand for the structures. The source made the active and inactive calls. The calls were made as follows: active = hit-call score of the fitted dose curve at least 0.9, where 1 is the maximum; inactive = score below 0.9.

Read-out in this experiment: Macrophage colony-stimulating factor (MCSF), CSF1 (gene 1435)
Put plainly: BSK_LPS_MCSF: BioMAP Diversity Plus: LPS Assay for Macrophage colony-stimulating factor (MCSF) Biomarker Activity (AID 2283083). As to conditions: primary human HUVEC with PBMC; actives raise or lower the signal. The protocol: BSK_LPS is a cell-based, multiplexed-readout assay that uses umbilical vein endothelium and peripheral blood mononuclear cells, a human vascular primary cell co-culture, with measurements taken at 24 hours after chemical dosing in a 96-well plate.BSK_LPS_MCSF is an assay component measured in the BSK_LPS assay. It measures M-CSF antibody related to regulation of gene expression using ELISA technology.Data from the assay component BSK_LPS_MCSF was analyzed into 1 assay endpoint. This assay endpoint, BSK_LPS_MCSF, was analyzed with bidirectional fitting relative to DMSO as the negative control and baseline of activity. Using a type of binding reporter, gain or loss-of-signal activity can be used to understand changes in the signaling as they relate to the gene CSF1. Furthermore, this assay endpoint can be referred to as a primary readout, because this assay has produced multiple assay endpoints where this one serves a signaling function. To generalize the intended target to other relatable targets, this assay endpoint is annotated to the cytokine intended target family, where the subfamily is colony stimulating factor.
The levels of cell surface (or secreted, indicated by the prefix "s") biomarker endpoints were measured by ELISA. Overt cytotoxicity to cells in confluent adherent cultures (all systems other than the BT system) was assessed by measuring total protein levels using sulforhodamine B (SRB) staining in parallel cultures at the time of biomarker measurements, indicated as SRB endpoints. For proliferation assays for adherent cell types, individual cell types are cultured at sub-confluence and relative cell numbers quantified by SRB staining at time points optimized for each system (48 h: 3C and CASM3C systems; 72 h: BT and HDF3CGF systems; 96 h: SAg system). SRB was performed by staining cells with 0.1% SRB after fixation with 10% TCA and reading wells at 560 nm.Viability and proliferation of PBMC (T cells) was quantified by Alamar Blue reduction for the SAg and BT systems. For PBMC viability (referred to as PBMC Cytotoxicity within the assay endpoint names), cells were plated (75,000/well in a 96-well plate) and then chemical samples added for 1 h before addition of activators, SEB and TSST-1 (20 ng/mL final concentration each). Cells were incubated for 90 h. Then, Alamar Blue (20 uL/well) (Invitrogen, Cat DAL1100) was added for 6 h, and the plates were read with a fluorescence microplate reader at 546/580 nm (excitation/emission). For PBMC proliferation, cells were plated and activated as above but incubated for only 16 h prior to addition of Alamar Blue. Plates were read after 6 h.
For orientation: AC50 means the concentration at which the activity in the assay is half-maximal. Take `Oc1c(Cl)cc(Cl)c(Cl)c1Cc1c(O)c(Cl)cc(Cl)c1Cl`: the AC50 was 11.6 µM (active).

Turning to `CCCCCCCCCCCCCCCC(=O)OC/C=C(C)/C=C/C=C(C)/C=C/C1=C(C)CCCC1(C)C`, the result was inactive.

As to `O=C1c2ccccc2C(=O)c2c(O)ccc(O)c21`, the result was inactive. Take `O=C1OC[C@H](Cc2cccc(O)c2)[C@H]1Cc1cccc(O)c1`: the result was inactive. Regarding `CS(=O)(=O)c1ccc(C2=C(c3ccccc3)C(=O)OC2)cc1`, the outcome was inactive.

In the case of `C1=CC2C3C=CC(C3)C2C1` (stereo not given), the result was inactive.

`CCOC(=O)C(C#N)=C(c1ccccc1)c1ccccc1`: the outcome was inactive.

On to `CS(=O)(=O)OCCCCOS(C)(=O)=O`, for which the result was inactive.

`O=C1OC2(c3ccccc31)c1ccc(O)c(Br)c1Oc1c2ccc(O)c1Br`: the AC50 is 20 µM (active). For the compound `COc1ccc(CCN2CCC(Nc3nc4ccccc4n3Cc3ccc(F)cc3)CC2)cc1`, the outcome was inactive. `C=CC(C)(O)CCC=C(C)C` (stereo not given): the outcome was inactive. For the compound `CC(=O)Nc1ccc(C(=O)CCl)cc1`, the AC50 is 5.36 µM (active). On to `C[C@@H]1CCN(C(=O)[C@H](CCCN=C(N)N)NS(=O)(=O)c2cccc3c2NC[C@H](C)C3)[C@@H](C(=O)O)C1`, for which the result was inactive. Take `CCCCN(CCCC)C(=O)N(CCCC)CCCC`: the half-maximal activity concentration (AC50) was 20 µM (active).

As to `CCC(C)c1cc([N+](=O)[O-])cc([N+](=O)[O-])c1OC(=O)OC(C)C` (stereo not given), the AC50 was 14 µM (active). As to `C=C(C)C(=O)OCC(CC)(COC(=O)C(=C)C)COC(=O)C(=C)C`, the result was inactive. For `CC1(C)C2=CCCC(C)(C)[C@]23CC[C@H]1C3`, the result was inactive. With `O=C(Nc1ccc2c(O)c(N=Nc3ccc(N=Nc4ccc(S(=O)(=O)O)cc4)cc3)c(S(=O)(=O)O)cc2c1)c1ccccc1`, the result was inactive.

In the case of `CN(c1nccc(=O)[nH]1)C1CCN(c2nc3ccccc3n2Cc2ccc(F)cc2)CC1`, the result was inactive. Regarding `CC(=O)C1(C)CC2=C(CCCC2(C)C)CC1C` (stereo not given), the AC50 is 8.91 µM (active). On to `IC(I)I`, for which the outcome was inactive. The same measure, in the same setting: under `C=C(C)[C@H]1CC=C(C)C(=O)C1` stands “inactive”. Still for that read-out and setting: under `CN(C)C(=S)SC(=S)N(C)C` stands “inactive”.

Consider `CCCCOC(=O)CCCCCCCC(=O)OCCCC`, for which the outcome was inactive. As to `C=C(C)C(=O)OCCOCCOCCOCCOC(=O)C(=C)C`, the result was inactive. Still for that read-out and setting: under `C=C(C)C(=O)OCCOCCOCCOC(=O)C(=C)C` stands “inactive”; under `CC(CN=Cc1ccccc1O)N=Cc1ccccc1O` (stereo not given), “inactive”. Take `COc1ccc(OC)c(N=Nc2c(O)ccc3ccccc23)c1`: the AC50 is 20 µM (active). Still for that read-out and setting: with `Clc1cc(Cl)c(-c2c(Cl)c(Cl)cc(Cl)c2Cl)cc1Cl` the figure was 1.98 µM (active). Regarding `c1ccc(Oc2ccccc2)cc1`, the result was inactive.

As to `c1ccc(CCc2ccccc2)cc1`, the AC50 was 31.2 µM (active). As to `CSCCC=O`, the outcome was inactive. Turning to `CCN(CC)C(=O)N(CC)CC`, the outcome was inactive.

For the compound `CN(C)C(=O)Nc1ccc(Oc2ccc(Cl)cc2)cc1`, the result was inactive. Still for that read-out and setting: under `CC1(C)CCC[C@]2(C)[C@H]3CCO[C@]3(C)CC[C@@H]12` stands “inactive”. Regarding `CCCCCCC(CO)CCCC` (stereo not given), the result was inactive.

`CC(C)(C)CC(C)(C)c1ccc(OCCOCC[N+](C)(C)Cc2ccccc2)cc1`: the AC50 is 7.03 µM (active). As for `O=CN1CCOCC1`, the outcome was inactive. The same measure, in the same setting: under `COc1cc(Cl)c(OC)cc1N` stands “inactive”; under `CC(C=O)Cc1ccc(C(C)(C)C)cc1` (stereo not given), “inactive”.
